Reference: PubChem BioAssay (NCI)
Compounds without any hit were thinned out: in the full panel of roughly 83,000, 20% have a hit.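 Plates (96-well) were seeded with cells, treated with compound at one concentration, and incubated for 48 hours before percent growth was determined.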 A number with no mark means an inactive call. Active and inactive are the calls of the source. The calls were made as follows: active = growth percent below 10; inactive = the rest.

System: K-562 leukemia
Experiment: NCI-60 one-dose screen, 48 h (100 = growth as untreated, 0 = no growth, -100 = all killed)
Conditions: 10 µM unless noted

How did the growth turn out when `O=C1Nc2ccc3c(c2/C1=C\c1cc2c(cc1Br)OCO2)OCO3` was run?
The growth was 14.9%.

`Cc1ccc(N2CCN(C(C)C(N)=O)CC2)cc1` (stereo unspecified) was tested. Which growth did it give?
The growth was 114%.

For `COc1cc(NC(N)=NCCC(C)(C)Oc2ccc(C(F)(F)F)cc2)ncc1C#N`, which growth is on record?
Its growth is -43.7% (active).

How did the growth turn out when `CCc1ccc(-c2ccc(=O)n(-c3ccc(S(N)(=O)=O)cc3)n2)cc1` was run?
Its growth is 11%.

How did the growth turn out when `CC[N+](CC)=c1cc2oc3cc(N(C)C)ccc3nc-2cc1C` was run?
Its growth is 55.2%.

How did the growth turn out when `COc1cccc(-c2nc3sccn3c2-c2ccnc(NCCCNS(=O)(=O)c3ccc(F)cc3)c2)c1` was run?
The growth was 17.8%.

How did the growth turn out when `N[C@H]1CN(C(=O)c2cc3cc(Br)c(F)c(F)c3[nH]2)C[C@@H]1O` was run?
Its growth is 104%.

With `O=C(N/N=C/C=C\c1ccccc1)C(=O)N/N=C/C=C/c1ccccc1` as the compound, how does the growth read?
The growth was 113%.

With `O=C(O)COc1ccc(-c2cssc2=S)cc1` as the compound, how does the growth read?
Its growth is 115%.

Which growth does the source give for `CCOC(=O)c1c(NS(=O)(=O)c2ccc(C)cc2)sc2c1CCC1(C2)OCCO1` here?
Its growth is 89.5%.

How did the growth turn out when `Cc1nc2ncccc2nc1Nc1ccc(S(=O)(=O)Nc2ccccn2)cc1` was run?
The growth was 106%.

`Fc1ccc(Nc2ncnc3ccc(-c4cnc5[nH]ccc5c4)cc23)cc1Cl` was tested. Which growth did it give?
The growth was 4.25% (active).

Which growth does the source give for `COc1ccc(C2C(C#N)=C(N)Oc3c2ccc2ccccc32)cc1` (stereo unspecified) here?
Its growth is 19.6%.

How did the growth turn out when `COc1ccc(C(=O)N2NC(=O)/C(=C/c3cn(-c4ccccc4)nc3-c3ccccc3)N=C2c2ccccc2)cc1` was run?
The growth was 105%.

Which growth does the source give for `C=C1C(=O)O[C@H]2[C@H]1CC/C(Cn1cc(CNC(=O)Cc3cn(C(=O)c4ccc(Cl)cc4)c4ccc(OC)cc34)nn1)=C\CC[C@@]1(C)O[C@@H]21` here?
Its growth is -22.6% (active).

For `CCCCC(CC)OC(=O)C(Br)CC` (stereo unspecified), which growth is on record?
Its growth is 83.8%.

With `O=C1/C(=C/c2ccccc2)Oc2ccc(O)c(I)c21` as the compound, how does the growth read?
The growth was 99.5%.

For `COC(=O)c1cc2cc(-c3ccc(OC)cc3)cnc2[nH]1`, which growth is on record?
Its growth is 8.43% (active).

Which growth does the source give for `c1coc(CNc2ccnc(Nc3ccc(OCCN4CCCCC4)cc3)n2)c1` here?
Its growth is 27.6%.

How did the growth turn out when `COc1ccc2[nH]c(C(=O)OCc3ccc4c(Cl)cc(Cl)c(O)c4n3)cc2c1` was run?
Its growth is -13.7% (active).

How did the growth turn out when `CCOC(=O)C1CCNC(=O)C1=O` (stereo unspecified) was run?
The growth was 109%.

`O=C(O)C1CCCCN1c1nc(Cl)nc(Cl)n1` (stereo unspecified) was tested. Which growth did it give?
Its growth is 103%.

Which growth does the source give for `C=C1CCC2C(C)(CO)C(O)CCC2(C)C1CC(NCc1ccccc1)C1=CCOC1=O` (stereo unspecified) here?
Its growth is 101%.

With `CCCCCCCCCCCC(=O)NCCC[N+](C)(C)CC(=O)[O-]` as the compound, how does the growth read?
The growth was 83.3%.

For `CN(CCCCCl)P(=O)(OCc1ccc([N+](=O)[O-])o1)C(F)(F)C[C@H](NC(=O)CNC(=O)c1ccc(N=[N+]=[N-])cc1)C(=O)NCCc1ccc(O)cc1` (stereo partly specified), which growth is on record?
Its growth is 40.4%.

With `NC(N)=Nc1nc2ccccc2o1` as the compound, how does the growth read?
The growth was 104%.
